Bioassay records: PubChem, National Center for Advancing Translational Sciences (NCATS)
The full list was thinned out, with hits kept by preference.
Marburg entry inh – blocks Marburg virus binding to or entry into cells; Marburg virus pseudotyped entry inhibition, cell reporter; hit rate 1.8% among 300,000; Potency, µM (doses to about 37.8 µM), for inactives: top-dose activity change, negative = inhibition, most hits filed as inhibitors; calls by dose curve; tested in HEK293 cells; further: potency means the concentration at half of the fitted maximal effect; on the % scale 0 is the no-effect control and ±100 the full control effect
AMA1 RON2 block – AMA1-RON2 (P. falciparum) interaction inhibition; AlphaScreen AMA1-biotinylated RON2 peptide binding; hit rate 0.2% among 360,000; Potency, µM (top dose mostly 58.2 µM), for inactives: at the top dose activity change, negative = inhibition, usual class: inhibitors; active means well fitted inhibition curve with a large enough effect; inconclusive means small, poorly fitted or top-dose-only effect; inactive means no such curve, though single readings can be large or run the other way;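 further: potency means the concentration at half of the fitted maximal effect; 0% = vehicle wells and -100% = peptide control; nearly all actives have a fitted effect of over 45% in size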
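AMA1 (3D7) with his tag at 25 nM final met compounds first, then biotinylated RON2 peptide at 25 nM; detection used donor plus acceptor beads, 10 µg/mL apiece, read by AlphaScreen after 30 min at room temperature.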
Cycloheximide cs – affects cycloheximide protein synthesis inhibition readout, counter-screen. cell reporter, cycloheximide protein synthesis inhibition counterscreen. max response, %. hit rate 12% among 300,000. AID 2314; in the data active means max response mostly above about 13%, no sharp cut-off; inactive means mostly below about 14%; further: read at 38.3 µM for the half of the compounds with a filed dose; 0% is about no effect
LASV entry inh – Lassa virus entry inhibition | hit rate 1.2% among 300,000 | Lassa virus pseudotype entry inhibition, cell reporter | Potency, µM (series often up to 37.9 µM), without a hit: at the highest dose activity change, negative = inhibition, usual class: inhibitors | AID 540256; calls by dose curve; tested in HEK293 cells; further: potency means the concentration at half of the fitted maximal effect; on the % scale 0 is the no-effect control and ±100 the full control effect; nearly all actives have a fitted effect of over 50% in size
Shiga toxin inh – Shiga toxin inhibition; Vero cells, Shiga toxin protein synthesis inhibition reporter; inhibition, % at 38.7 µM; hit rate 9.2% among 290,000; in the data active means inhibition mostly above about 28%, no sharp cut-off; inactive means mostly below about 43%; further: 0% is about no effect
* = called active by the depositor; ? = inconclusive; nt = no result given; [ ] = another dose, or the depositor's remark.

SMILES | Marburg entry inh | AMA1 RON2 block | Cycloheximide cs | LASV entry inh | Shiga toxin inh
NC(=S)N/N=C/c1ccc2ccccc2c1 | ? | 25% | 27* | 8% | -8
Cc1cccc(C(=O)NCC(=O)N2CCOCC2)c1 | nt | 2% | 23* | nt | 8
O=[N+]([O-])c1cc(-c2nc(-c3ccncc3)no2)ccc1NCc1ccccc1 | 19%[46.1 µM] | nt | nt | -29%[46.1 µM] | nt
Cc1ccc(-c2nc3ccccc3c(=O)n2-c2cc(C)ccn2)cc1 | 21% | 9% | 30* | -45%[14.3 µM] | 48
CCOc1ccc2ccccc2c1C(=O)NCC(c1ccc(N(C)C)cc1)N(C)C (stereo not given) | nt | -9% | -3 | nt | -16
CC(=O)c1cccc(NC(=O)COC(=O)C2=COCCO2)c1 | 14%[46.1 µM] | 14% | 31 | -4%[46.1 µM] | 11
O=C(NNC(=S)Nc1ccc(F)cc1F)c1ccco1 | nt | 132% | 33* | nt | 27
O=C(N/N=C/c1cccc(OCc2ccccc2)c1)c1cccs1 | 10% | 3% | 30* | 5% | 75*
O=C(c1cccc(-c2cccc3nccn23)c1)N1CCOCC1 | nt | -17% | nt | nt | nt
COc1cc(OC)cc(C(=O)Nc2ccc3nc(N4CCCCC4)cc(C)c3c2)c1 | -20%[46.1 µM] | nt | nt | ? | nt
N#CC(CO)(Cc1ccc(OC(F)F)cc1)c1nc2ccccc2[nH]1 (stereo not given) | ? | 32% | 23* | 25% | 40*
C=C(C)COc1ccc2c(CC)cc(=O)oc2c1 | nt | 15% | 22* | nt | 49
CCOC(=O)c1cnn(-c2nc(-c3ccc(C)cc3)cs2)c1C(F)(F)F | ? | 48% | -1 | -16% | 14
Cc1ccc(N2CC(C(=O)Nc3nnc(SCC(N)=O)s3)CC2=O)cc1 (stereo not given) | 3% | -2% | 1 | -2% | -10
CCCCNC(=O)/C=C/c1ccc(S(=O)(=O)Nc2ccc(OC)cc2)cc1 | ? | 0% | -3 | ? | 3
O=C(COc1ccc(Br)cc1)N1CCC(c2ccccc2)C1 (stereo not given) | 23% | -4% | 23* | -29% | 75
CCCCCC(=O)Nc1ccc(N2CCN(CC)CC2)c(Cl)c1 | 2% | 15% | 60* | -1% | 103*
Cc1ccccc1CN1C(=O)C(C)N=C(c2ccccc2)c2ccccc21 (stereo not given) | nt | nt | nt | -19%[46.1 µM] | nt
O=C(Nc1ccc(Br)cn1)c1cccc(-c2cc3ccccc3oc2=O)c1 | ? | 0%[11.6 µM] | 41* | ? | 49*
NS(=O)(=O)c1cccc(NC(=O)c2cccc(S(=O)(=O)N3CCCCCC3)c2)c1 | 5% | 3% | nt | -23% | nt
Cc1cc(-c2nnc(-c3cccc(Cl)c3)o2)no1 | ? | 5% | 37* | 1% | 93*
Cc1csc(SCC(=O)Nc2nccs2)n1 | ? | -1% | nt | 16% | nt
Cc1cc(C)c(S(=O)(=O)NCC(c2ccco2)N2CCN(c3ccccc3)CC2)c(C)c1 (stereo not given) | nt | nt | nt | 0%[46.1 µM] | nt
Cc1cccc(N=c2c([N+](=O)[O-])nn(-c3ccc(Cl)cc3)n2O)c1 | 11%[46.1 µM] | -7% | 20* | 23% | 35
CCCOc1ccc(-c2cn3ccccc3n2)cc1 | nt | 4% | 3 | nt | 18
SMILES | Marburg entry inh | AMA1 RON2 block | Cycloheximide cs | LASV entry inh | Shiga toxin inh
O=C(/C=C/c1ccc(Br)cc1)c1ccco1 | ? | -7% | 29* | ? | 64*
S=C(NC1CCCCC1)N1CCn2cccc2C1c1ccncc1 (stereo not given) | 4%[46.1 µM] | -7% | -3 | 6% | -4
CCCc1c(C(=O)N/N=C/c2ccccc2C(F)(F)F)nnn1-c1nonc1N | nt | 2% | -2 | nt | -7
CC(=O)Nc1sc(N/N=C\c2ccccc2Cl)nc1-c1cccs1 | -16% | -23% | 73* | 0% | 82*
CCCCCCCN1CCC(=O)N([C@H](CO)c2ccccc2)CC1 | nt | -8% | -4 | nt | -4
Cc1cc(N)n2ncc(-c3ccc(Cl)cc3)c2n1 | ? | 12% | 22* | 11% | 49*
Cc1ccc(Nc2ncccc2C(=O)O)cc1C | nt | 3% | 21* | nt | 92*
CC(NCc1ccc(OCc2ccc(Cl)cc2)cc1)C(O)c1ccccc1 (stereo not given) | 13µM* | -6% | -2 | ? | -4
CCn1nc(C)c(CN2CCc3c([nH]c4ccccc34)C2c2ccc(F)c(OC)c2)c1C (stereo not given) | ? | 40µM* | 16* | 23%[46.1 µM] | 19
CCOC(=O)C1CCCN(C(=O)COC(=O)c2ccc(C#N)cc2)C1 (stereo not given) | 0%[46.1 µM] | -7% | 8 | 10% | 3
O=C(NCCCN1CCCC1=O)C(=O)NCC1OCCN1S(=O)(=O)c1cc(F)ccc1F (stereo not given) | nt | 21% | nt | nt | nt
Nc1ccccc1Oc1ccccc1 | nt | nt | -1 | nt | -5
O=C(NCCNc1ccc(Cl)cc1[N+](=O)[O-])c1ccccc1F | nt | -4% | 12* | nt | 19
C=CCn1c(SCc2csc(C)n2)nc2sc3c(c2c1=O)CCCCC3 | -20% | 10% | 0 | ? | 1
